Measured values published in PubChem BioAssay AID1159580 (chemical genetic matrix, 2015).
Values joined by “and” are separate entries in the source; they are usually repeats but may differ in a detail not shown here. Equal values may be shown once. Hit rate of the full screen: of about 5,500 compounds, about 2,000 (36%) were called active. Not shown: some 18% with an inconclusive outcome. No stated cut-off is given here; in the data, active means normalized growth mostly below about 0.91 (no sharp cut-off); inconclusive means no clear call, values can overlap the other calls; inactive means mostly above about 0.92. The list shows a part of the results.

Experiment: chemical genetic growth profiling, strain panel (AID 1159580);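 further: tested at 20 µM; growth read once vehicle control cultures reached saturation at 30 °C; 1 = growth at the plate median or of vehicle wells; lower values mean less growth of the strain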
Settings: S. cerevisiae deletion strains, growth OD

Measured: normalized growth

CC1(C)C2CC[C@]3(C)C(C(=O)C=C4[C@@H]5C[C@@](C)(C(=O)O)CC[C@]5(C)CC[C@]43C)[C@@]2(C)CC[C@@H]1O (stereo not given in full)
active: locus YGL078C, strain dbp3, active compounds read low 0.907 | locus YGL173C, strain kem1, active compounds read low 0.876 | locus YKL009W, strain mrt4, active compounds read low 0.864 | locus YKL068W, active compounds read low 1.08 [resistant] | locus YKL085W, strain MDH1 (second series), active compounds read low 1.07 [resistant] | locus YKL085W, strain MDH1, active compounds read low 1.07 [resistant] | locus YMR125W, strain sto1, active compounds read low 1.12 [resistant] | locus YOR001W, strain rrp6, active compounds read low 0.886 | locus YOR184W, strain ser1, active compounds read low 0.857
inactive: locus YAL013W, strain DEP1, active compounds read low 1.02 | locus YAL021C, strain ccr4, active compounds read low 1.02 | locus YAL026C, strain drs2, active compounds read low 0.999 | locus YAL030W, strain snc1, active compounds read low 1 | locus YBL061C, strain skt5, active compounds read low 1.02 | locus YBR009C, strain hhf1, active compounds read low 0.93 | locus YBR021W, strain FUR4, active compounds read low 0.961 | locus YBR023C, strain chs3, active compounds read low 1.02 | locus YBR171W, strain sec66, active compounds read low 1 | locus YBR229C, strain ROT2, active compounds read low 1.06 | locus YBR231C, strain swc5, active compounds read low 1.08 | locus YBR279W, strain paf1, active compounds read low 1.03 | locus YCL011C, strain gbp2, active compounds read low 0.988 | locus YCL016C, strain dcc1, active compounds read low 1.03 | locus YCL029C, strain bik1, active compounds read low 0.956 | locus YCL069W, strain vba3, active compounds read low 1 | locus YCR088W, strain abp1, active compounds read low 1.02 | locus YDL005C, strain med2, active compounds read low 1.01 | locus YDL035C, strain GPR1, active compounds read low 0.873 | locus YDL040C, strain nat1, active compounds read low 1.03 | locus YDL074C, strain BRE1, active compounds read low 1.02 | locus YDL101C, strain DUN1, active compounds read low 1.02 | locus YDL185W, strain tfp1, active compounds read low 1.04 | locus YDL192W, strain arf1, active compounds read low 0.996 | locus YDR001C, strain nth1, active compounds read low 1.01 | locus YDR069C, strain doa4, active compounds read low 1 | locus YDR101C, strain arx1, active compounds read low 0.98 | locus YDR137W, strain rgp1, active compounds read low 0.879 | locus YDR159W, strain sac3, active compounds read low 0.908 | locus YDR162C, strain NBP2, active compounds read low 0.986 | locus YDR195W, strain ref2 1.07 | locus YDR297W, strain sur2, active compounds read low 0.978 | locus YDR318W, strain mcm21, active compounds read low 0.997 | locus YDR334W, strain swr1, active compounds read low 0.964 | locus YDR335W, strain msn5, active compounds read low 1.01 | locus YDR388W, active compounds read low 1.01 | locus YDR392W, strain spt3, active compounds read low 1.02 | locus YDR502C, strain sam2, active compounds read low 0.968 | locus YEL003W, strain gim4, active compounds read low 0.932 | locus YEL037C, strain rad23, active compounds read low 1 | locus YEL061C, strain CIN8 (second series), active compounds read low 1.01 | locus YER015W, strain faa2, active compounds read low 1.02 | locus YER016W, strain bim1, active compounds read low 1.01 | locus YER110C, active compounds read low 1.04 | locus YER111C, strain swi4, active compounds read low 1.03 | locus YER155C, strain BEM2 (second series), active compounds read low 1.13 | locus YER155C, strain BEM2, active compounds read low 1.06 | locus YER167W, strain BCK2, active compounds read low 1.07 | locus YFR010W, strain ubp6, active compounds read low 0.943 | locus YGL086W, strain mad1, active compounds read low 1.01 | locus YGL167C, strain pmr1, active compounds read low 0.996 | locus YGL227W, strain vid30, active compounds read low 1.02 | locus YGL240W, strain doc1, active compounds read low 0.986 | locus YGL248W, strain PDE1, active compounds read low 0.985 | locus YGL253W, strain hxk2, active compounds read low 1.02 | locus YGR078C, strain PAC10, active compounds read low 1.02 | locus YGR135W, strain pre9, active compounds read low 0.981 | locus YGR252W, strain gcn5, active compounds read low 0.833 | locus YHR013C, strain ard1, active compounds read low 1.1 | locus YHR027C, strain rpn1, active compounds read low 0.956 | locus YHR030C, strain SLT2, active compounds read low 1.07 and 0.991 | locus YHR079C, strain IRE1 (second series), active compounds read low 1.02 | locus YHR079C, strain IRE1, active compounds read low 0.973 | locus YHR094C, strain hxt1, active compounds read low 1.03 | locus YHR129C, strain ARP1, active compounds read low 1.07 | locus YHR142W, strain chs7, active compounds read low 1.01 | locus YHR200W, strain rpn10, active compounds read low 1.03 | locus YIL066C, strain RNR3, active compounds read low 1.03 | locus YIL073C, strain SPO22, active compounds read low 0.956 | locus YIL125W, strain kgd1, active compounds read low 1.01 | locus YIR030C, strain dcg1, active compounds read low 1.01 | locus YJL092W, strain hpr5, active compounds read low 1.02 | locus YJL095W, strain BCK1 (second series), active compounds read low 1.02 | locus YJL095W, strain BCK1, active compounds read low 0.971 and 0.979 | locus YJL115W, strain asf1, active compounds read low 1.01 | locus YJL129C, strain trk1, active compounds read low 1.04 | locus YJL134W, strain LCB3, active compounds read low 1.05 | locus YJL154C, strain vps35, active compounds read low 1.01 | locus YJL164C, strain tpk1, active compounds read low 0.946 | locus YJL166W, strain qcr8, active compounds read low 0.974 | locus YJL168C, strain set2, active compounds read low 1.03 | locus YJL187C, strain SWE1 (second series), active compounds read low 1 | locus YJR043C, strain POL32, active compounds read low 0.99 | locus YJR066W, strain TOR1, active compounds read low 0.953 | locus YJR075W, strain HOC1, active compounds read low 1.04 | locus YKL160W, strain elf1, active compounds read low 1.01 | locus YKL190W, strain CNB1, active compounds read low 1.08 | locus YKR001C, strain vps1, active compounds read low 0.992 | locus YKR026C, strain gcn3, active compounds read low 1.02 | locus YKR091W, strain srl3, active compounds read low 1.01 | locus YLL001W, strain dnm1, active compounds read low 0.952 | locus YLL026W, active compounds read low 1.01 | locus YLL041C, strain sdh2, active compounds read low 1.03 | locus YLR027C, strain aat2, active compounds read low 1 | locus YLR039C, strain RIC1, active compounds read low 1.03 | locus YLR058C, strain SHM2, active compounds read low 1.01 | locus YLR102C, strain apc9, active compounds read low 1.03 | locus YLR113W, strain HOG1, active compounds read low 0.974 | locus YLR221C, strain rsa3, active compounds read low 0.918 | locus YLR258W, strain gsy2, active compounds read low 1 | locus YLR262C, strain YPT6 (second series), active compounds read low 0.88 | locus YLR262C, strain YPT6, active compounds read low 0.933 | locus YLR268W, strain sec22, active compounds read low 0.953 | locus YLR320W, strain mms22, active compounds read low 0.941 | locus YLR330W, strain CHS5, active compounds read low 1.06 | locus YLR342W, strain FKS1 (second series), active compounds read low 0.977 | locus YLR342W, strain FKS1, active compounds read low 0.961 | locus YLR357W, strain rsc2, active compounds read low 1.08 | locus YLR370C, strain arc18, active compounds read low 1.04 | locus YLR371W, strain rom2, active compounds read low 1.04 | locus YLR384C, strain iki3, active compounds read low 1.03 | locus YLR418C, strain cdc73, active compounds read low 0.991 | locus YML016C, strain PPZ1, active compounds read low 1.05 | locus YML032C, strain rad52, active compounds read low 0.973 | locus YML120C, strain ndi1, active compounds read low 0.933 | locus YML124C, strain tub3, active compounds read low 1.03 | locus YMR058W, strain fet3, active compounds read low 0.983 | locus YMR078C, strain ctf18, active compounds read low 1.04 | locus YMR129W, active compounds read low 1.02 | locus YMR205C, strain PFK2, active compounds read low 0.99 | locus YMR223W, strain ubp8, active compounds read low 0.978 | locus YMR231W, strain pep5, active compounds read low 0.99 | locus YMR307W, strain GAS1, active compounds read low 0.902 | locus YNL067W, strain RPL9B, active compounds read low 0.987 | locus YNL071W, strain lat1, active compounds read low 0.996 | locus YNL128W, strain TEP1, active compounds read low 1.05 | locus YNL153C, strain GIM3, active compounds read low 0.982 | locus YNL183C, strain NPR1, active compounds read low 0.933 | locus YNL209W, strain ssb2, active compounds read low 1.03 | locus YNL233W, strain BNI4, active compounds read low 0.992 | locus YNL248C, strain rpa49, active compounds read low 1.01 | locus YNL250W, strain rad50, active compounds read low 0.998 | locus YNL271C, strain bni1, active compounds read low 0.994 | locus YNL298W, strain CLA4, active compounds read low 0.942 | locus YNL307C, strain MCK1, active compounds read low 1.03 | locus YNL322C, strain KRE1 (second series), active compounds read low 0.982 | locus YNL322C, strain KRE1, active compounds read low 1.05 | locus YNR049C, strain mso1, active compounds read low 1.03 | locus YNR052C, strain pop2, active compounds read low 0.955 | locus YOL006C, strain TOP1, active compounds read low 0.968 | locus YOL012C, strain htz1 1.55 | locus YOL147C, strain pex11, active compounds read low 1.03 | locus YOR061W, strain CKA2, active compounds read low 1.04 | locus YOR069W, strain VPS5, active compounds read low 1.05 | locus YOR070C, strain gyp1, active compounds read low 1.01 | locus YOR080W, strain dia2, active compounds read low 1 | locus YOR083W, strain WHI5, active compounds read low 0.922 | locus YOR106W, strain vam3, active compounds read low 0.925 | locus YOR136W, strain idh2, active compounds read low 1.01 | locus YOR144C, strain elg1, active compounds read low 1.02 | locus YOR231W, strain MKK1, active compounds read low 0.966 | locus YOR265W, strain rbl2, active compounds read low 1 | locus YOR270C, strain vph1, active compounds read low 0.918 | locus YOR290C, strain snf2, active compounds read low 0.989 | locus YOR316C, strain cot1, active compounds read low 1.03 | locus YPL051W, strain arl3, active compounds read low 1.02 | locus YPL055C, strain LGE1, active compounds read low 1.06 | locus YPL078C, strain atp4, active compounds read low 1.02 | locus YPL106C, strain sse1, active compounds read low 1.13 | locus YPL240C, strain hsp82, active compounds read low 1.01 | locus YPL256C, strain CLN2, active compounds read low 1.05 | locus YPR119W, strain clb2, active compounds read low 1.03 | locus YPR141C, strain kar3, active compounds read low 1.05 | locus YPR163C, strain tif3, active compounds read low 1.03 | locus YPR167C, strain met16, active compounds read low 1.02 | strain wtn01, active compounds read low 0.966
